Measurements published in PubChem BioAssay (NCATS).
“And” between values parts separate entries of the source, which are not always exact repeats. Identical values can stand only once. Inconclusive results are not listed. A call without a number means that no potency is given here. The source made the active and inactive calls. Calls follow the shape of the dose curve; as a rule, active = well fitted inhibition curve with a large enough effect; inconclusive = small, poorly fitted or top-dose-only effect; inactive = flat fitted curve, though single readings scatter.

Tests used:
Assay in all cases: qHTS profiling for inhibitors of Plasmodium falciparum proliferation (AID 504749); also: nearly all actives have a fitted effect of over 60% in size
Settings in all cases: P. falciparum in erythrocytes, SYBR Green DNA, 72 h; series mostly up to 28.7 µM
AA1029 = system: AA1029
Summary of the method: (§1)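 Infected RBCs, 0.3% parasitemia/2.5% Hct final; cpd 72 h, 37 C, 5% CO2; lysis buffer with saponin/triton/SYBR Green I, o/n RT dark; FI 485/535; norm. to artemisinin (0.29 uM) and DMSO.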

ATS189 = system: ATS189
Summary of the method: as §1

ATS95 = system: ATS95
Summary of the method: as §1

C2A = system: C2A
Summary of the method: as §1

CP185 = system: CP185
Summary of the method: as §1

CP191 = system: CP191
Summary of the method: as §1

CP192 = system: CP192
Summary of the method: as §1

CP194 = system: CP194
Summary of the method: as §1

CP201 = system: CP201
Summary of the method: as §1

CP211 = system: CP211
Summary of the method: as §1

CP215 = system: CP215
Summary of the method: as §1

CP217 = system: CP217
Summary of the method: as §1

CP237 = system: CP237
Summary of the method: as §1

CP238 = system: CP238
Summary of the method: as §1

CP250 = system: CP250
Summary of the method: as §1

CP252 = system: CP252
Summary of the method: as §1

CP256 = system: CP256
Summary of the method: as §1

AS120 = system: AS120
Summary of the method: as §1

CP247 = system: CP247
Summary of the method: as §1

CP203 = system: CP203
Summary of the method: as §1
Potency is read from the fitted curve at half-maximal effect.

SMILES	Potency (AA1029)	Potency (ATS189)	Potency (ATS95)	Potency (C2A)	Potency (CP185)	Potency (CP191)	Potency (CP192)	Potency (CP194)	Potency (CP201)	Potency (CP211)	Potency (CP215)	Potency (CP217)	Potency (CP237)	Potency (CP238)	Potency (CP250)	Potency (CP252)	Potency (CP256)	Potency (AS120)	Potency (CP247)	Potency (CP203)
O=C1CN=C(c2ccccc2)c2cc(Cl)ccc2N1CC1CC1	inactive	inactive	inactive	inactive	inactive	inactive	inactive	inactive	inactive	inactive	inactive	inactive	inactive	inactive	inactive	inactive	inactive			
CC12NC(Cc3ccccc31)c1ccccc12 (stereo not drawn)	11200 nM (active)			inactive			inactive		inactive	inactive	inactive				inactive					
CCOc1ccc2c3c1O[C@H]1[C@@H](O)C=C[C@H]4[C@@H](C2)N(C)CC[C@@]341	inactive	inactive	inactive	inactive	inactive	inactive	inactive		inactive			inactive	inactive	inactive	inactive	inactive	inactive	inactive	inactive	
O=C(NC(=O)c1c(F)cccc1F)Nc1ccc(Cl)c(Oc2ncc(C(F)(F)F)cc2Cl)c1	inactive	inactive	inactive	inactive	inactive	inactive	inactive	inactive	inactive	inactive		inactive	inactive	inactive	inactive	inactive	inactive	inactive	inactive	inactive
C=CCN=C=S	inactive	inactive	inactive	inactive	inactive	inactive						inactive	inactive	inactive	inactive	inactive	inactive	inactive	inactive	
N#CC(C#N)=Cc1cc(O)c(O)c(O)c1	12600 nM (active)			10000 nM (active)	8910 nM (active)		13500 nM (active)	15100 nM (active)		13500 nM (active)			8.91 µM (active)		11200 nM (active)			8910 nM (active)	8910 nM (active)	
C/C(=C\c1csc(C)n1)[C@@H]1C[C@@H]2O[C@]2(C)CCC[C@H](C)[C@H](O)[C@@H](C)C(=O)C(C)(C)[C@@H](O)CC(=O)O1	4.5 nM (active)	7.1 nM (active)	3.5 nM (active)	4.5 nM (active)	2 nM (active)	2.8 nM (active)	3 nM (active)	3.8 nM (active)		3 nM (active)	3.8 nM (active)	4 nM (active)	0.0016 µM (active)	3.2 nM (active)	7.1 nM (active)	3.5 nM (active)	2.2 nM (active)	2.5 nM (active)	2.8 nM (active)	2.4 nM (active)
C[C@@H](Cc1ccccc1)NCCC(c1ccccc1)c1ccccc1		inactive		inactive			inactive		inactive	inactive	inactive		inactive	inactive		inactive				
CCOP(=O)(OCC)O/C(=C/Cl)c1ccc(Cl)cc1Cl	inactive	inactive	inactive	inactive		inactive	inactive		inactive				inactive	inactive	inactive	inactive	inactive			
Oc1cc(Cl)c(Cl)cc1Cl	inactive	inactive	inactive	inactive	inactive	inactive	inactive	inactive	inactive	inactive	inactive	inactive	inactive	inactive	inactive	inactive	inactive	inactive	inactive	
COc1ccc2c(c1OC)C(=O)OC2C1c2cc3c(cc2CCN1C)OCO3 (stereo not drawn)	inactive	inactive	inactive	inactive	inactive	inactive						inactive	inactive		inactive	inactive	inactive	inactive	inactive	
Cc1sc2ccccc2c1CC1=NCCN1	inactive	inactive	inactive	inactive	inactive		inactive	inactive	inactive	inactive	inactive	inactive		inactive	inactive	inactive	inactive	inactive	inactive	inactive
CCCN1CCCC2Cc3[nH]ncc3CC21 (stereo not drawn)	inactive	inactive	inactive	inactive	inactive	inactive						inactive	inactive	inactive	inactive	inactive	inactive	inactive	inactive	
CCC(=O)O[C@@](Cc1ccccc1)(c1ccccc1)[C@@H](C)CN(C)C	inactive	inactive	inactive	inactive	inactive	inactive	inactive	inactive	inactive		inactive	inactive	inactive	inactive	inactive	inactive	inactive	inactive	inactive	inactive
CCC1(c2ccccc2)C(=O)NC(=O)N(C)C1=O (stereo not drawn)	inactive		inactive	inactive	inactive		inactive	inactive	inactive	inactive		inactive	inactive	inactive	inactive	inactive	inactive	inactive	inactive	inactive
CCC1(C)CC(=O)NC(=O)C1	inactive	inactive		inactive	inactive	inactive	inactive	inactive	inactive	inactive	inactive	inactive	inactive	inactive	inactive	inactive	inactive	inactive	inactive	inactive
CNC1(c2ccccc2Cl)CCCCC1=O (stereo not drawn)	inactive	inactive		inactive	inactive		inactive		inactive	inactive	inactive	inactive	8.91 µM (active) and 7.94 µM (active)	inactive	inactive	inactive	inactive	inactive	inactive	inactive
CN1[C@@H]2CC[C@H]1CC(OC1c3ccccc3CCc3ccccc31)C2 (stereo partly drawn)	3550 nM (active)					2510 nM (active)	inactive		inactive		inactive	3160 nM (active)				3160 nM (active)	inactive	3550 nM (active)		
